Experimental data from PubChem BioAssay (NCI).
“And” between values parts separate entries of the source, which are not always exact repeats. Equal values may be shown once. The panel holds about 83,000 compounds, 20% with a hit somewhere; the sample as a whole holds those more often.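 A percent growth of 40 corresponds to 60% growth inhibition; 0 means no net growth; -100 means all cells died. Active threshold: below 10.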 The source made the active and inactive calls.

Assays:
Assay in all cases: NCI-60 one-dose screen, 48 h (100 = growth as untreated, 0 = no growth, -100 = all killed)
HCT-15 colon = test system: HCT-15 colon
HT29 colon = test system: HT29 colon
SNB-75 CNS = test system: SNB-75 CNS
SNB-19 CNS = test system: SNB-19 CNS
U251 CNS = test system: U251 CNS
PC-3 prostate = test system: PC-3 prostate
SK-MEL-5 melanoma = test system: SK-MEL-5 melanoma
UACC-62 melanoma = test system: UACC-62 melanoma
LOX IMVI melanoma = test system: LOX IMVI melanoma
SK-MEL-28 melanoma = test system: SK-MEL-28 melanoma

Measured: growth

CCCCCCCCN(CCCCCCCC)CC(O)c1cc(Cl)ccc1OC (stereo not given)
inactive: HCT-15 colon; 10 µM unless noted 61.8% | HT29 colon; 10 µM unless noted 38.7% | SNB-75 CNS; 10 µM unless noted 76.5% | SNB-19 CNS; 10 µM unless noted 91.2% | U251 CNS; 10 µM unless noted 78.6% | PC-3 prostate; 10 µM unless noted 71.9% | SK-MEL-5 melanoma; 10 µM unless noted 56% | UACC-62 melanoma; 10 µM unless noted 64.6% | LOX IMVI melanoma; 10 µM unless noted 13.1% | SK-MEL-28 melanoma; 10 µM unless noted 80.5%

CC[C@]12CN3CCc4c([nH]c5ccccc45)[C@@](C(=O)OC)(c4cc5c(cc4OC)N(C)[C@H]4[C@@](O)(C(=O)OC)[C@H](OC(C)=O)[C@]6(CC)C=CCN7CC[C@]54[C@@H]76)CC(C3)[C@H]1O2 (stereo not given in full)
inactive: HCT-15 colon; 10 µM unless noted 29% | SNB-19 CNS; 10 µM unless noted 26.9% | U251 CNS; 10 µM unless noted 16% | PC-3 prostate; 10 µM unless noted 15.5% | UACC-62 melanoma; 10 µM 26.6% | LOX IMVI melanoma; 10 µM unless noted 19.5% | SK-MEL-28 melanoma; 10 µM unless noted 60.2%
94.4% (inactive) and -98.3% (active): UACC-62 melanoma; 100 µM
active: HT29 colon; 10 µM unless noted 2.74% | SNB-75 CNS; 10 µM unless noted -2.51% | SK-MEL-5 melanoma; 10 µM unless noted -26.4%

CN(C)CCNc1ncc(F)c(-c2cnc3cc(-c4cnn(C)c4)ccn23)n1
inactive: HCT-15 colon; 0.005 µM 99.2% | HCT-15 colon; 30 µM 31.2% | HT29 colon; 0.005 µM 99.7% | HT29 colon; 30 µM 42.8% | SNB-75 CNS; 0.005 µM 100% | SNB-75 CNS; 30 µM 50% | SNB-19 CNS; 0.005 µM 97% | SNB-19 CNS; 30 µM 73.4% | U251 CNS; 0.005 µM 96.3% | U251 CNS; 30 µM 75.9% | PC-3 prostate; 0.005 µM 103% | PC-3 prostate; 30 µM 44.9% | SK-MEL-5 melanoma; 10 µM unless noted 101% [0.005 µM] | UACC-62 melanoma; 0.005 µM 98% | UACC-62 melanoma; 30 µM 82.7% | LOX IMVI melanoma; 0.005 µM 98.6% | LOX IMVI melanoma; 30 µM 19.9% | SK-MEL-28 melanoma; 0.005 µM 105% | SK-MEL-28 melanoma; 30 µM 96.7%

CCCO/N=C/c1ccccn1
inactive: HCT-15 colon; 10 µM unless noted 106% and 103% | HT29 colon; 10 µM unless noted 96.8% and 93.4% | SNB-75 CNS; 10 µM unless noted 85.2% and 85.5% | SNB-19 CNS; 10 µM unless noted 97.8% and 105% | U251 CNS; 10 µM unless noted 103% and 101% | PC-3 prostate; 10 µM unless noted 117% and 96.1% | SK-MEL-5 melanoma; 10 µM unless noted 104% and 108% | UACC-62 melanoma; 10 µM unless noted 99.2% and 108% | LOX IMVI melanoma; 10 µM unless noted 108% and 98.5% | SK-MEL-28 melanoma; 10 µM unless noted 107% and 99.4%

CN1CCN(Cc2ccc(NC(=O)c3nc4ccc5[nH]ncc5c4c4c3CCCC4)cc2C(F)(F)F)CC1
active: HCT-15 colon; 10 µM unless noted -74.6% | HT29 colon; 10 µM unless noted -83.2% | SNB-75 CNS; 10 µM unless noted -90% | SNB-19 CNS; 10 µM unless noted -88.8% | U251 CNS; 10 µM unless noted -91% | PC-3 prostate; 10 µM unless noted -83.5% | SK-MEL-5 melanoma; 10 µM unless noted -92.6% | UACC-62 melanoma; 10 µM unless noted -87.5% | LOX IMVI melanoma; 10 µM unless noted -94.9% | SK-MEL-28 melanoma; 10 µM unless noted -85.8%

O=C(O)c1ccccc1Cc1ccc(F)c2ccccc12
inactive: HCT-15 colon; 10 µM unless noted 108% and 99.4% | HT29 colon; 10 µM unless noted 116% and 107% | SNB-75 CNS; 10 µM unless noted 93.6% and 77.4% | SNB-19 CNS; 10 µM unless noted 101% and 104% | U251 CNS; 10 µM unless noted 115% and 104% | PC-3 prostate; 10 µM unless noted 120% and 90.7% | SK-MEL-5 melanoma; 10 µM unless noted 96.2% and 102% | UACC-62 melanoma; 10 µM unless noted 101% and 106% | LOX IMVI melanoma; 10 µM unless noted 100% and 98.9% | SK-MEL-28 melanoma; 10 µM unless noted 105%

Clc1ccc(CNc2ccc3nc(CCC4CCCCC4)[nH]c3c2)cc1
active: HCT-15 colon; 10 µM unless noted 9.61% | HT29 colon; 10 µM unless noted 4.9% | SK-MEL-5 melanoma; 10 µM unless noted 0.653%
inactive: SNB-75 CNS; 10 µM unless noted 77.2% | SNB-19 CNS; 10 µM unless noted 71.1% | U251 CNS; 10 µM unless noted 43.8% | PC-3 prostate; 10 µM unless noted 46.7% | UACC-62 melanoma; 10 µM unless noted 67.4% | LOX IMVI melanoma; 10 µM unless noted 72% | SK-MEL-28 melanoma; 10 µM unless noted 42%

CC(=O)/C=C/c1ccc(OCc2ccc(C(C)(C)C)cc2)cc1
inactive: HCT-15 colon; 10 µM 64.7% | HCT-15 colon; 100 µM 22.2% | HT29 colon; 10 µM 42.4% | SNB-75 CNS; 10 µM 94.7% | SNB-19 CNS; 10 µM 98.5% | SNB-19 CNS; 100 µM 28.5% | U251 CNS; 10 µM 88.9% | U251 CNS; 100 µM 37.7% | PC-3 prostate; 10 µM 79.1% | PC-3 prostate; 100 µM 14% | SK-MEL-5 melanoma; 10 µM 50.3% | UACC-62 melanoma; 10 µM 74.2% | LOX IMVI melanoma; 10 µM 62.3% | LOX IMVI melanoma; 100 µM 32% | SK-MEL-28 melanoma; 10 µM 85.5%
active: HT29 colon; 100 µM 8.01% | SNB-75 CNS; 100 µM -11.6% | SK-MEL-5 melanoma; 100 µM -6.85% | UACC-62 melanoma; 100 µM -3.4% | SK-MEL-28 melanoma; 100 µM -1.32%

Cc1ccccc1SSc1ccccc1C
inactive: HCT-15 colon; 10 µM unless noted 17.9% | HT29 colon; 10 µM unless noted 23.6% | SNB-75 CNS; 10 µM unless noted 123% | SNB-19 CNS; 10 µM unless noted 84.2% | U251 CNS; 10 µM unless noted 87.6% | PC-3 prostate; 10 µM unless noted 66.7% | SK-MEL-5 melanoma; 10 µM unless noted 89.6% | UACC-62 melanoma; 10 µM unless noted 78.8% | LOX IMVI melanoma; 10 µM unless noted 72% | SK-MEL-28 melanoma; 10 µM unless noted 121%

CCCN1C(=O)/C(=c2\sc3n(c2=O)NC2C(N=3)N(CC)C(=O)N2CC)c2ccccc21 (stereo not given)
inactive: HCT-15 colon; 10 µM unless noted 24.6% | HT29 colon; 10 µM unless noted 13.5% | SNB-75 CNS; 10 µM unless noted 12.9% | SNB-19 CNS; 10 µM unless noted 40.2% | U251 CNS; 10 µM unless noted 29.9% | PC-3 prostate; 10 µM unless noted 42.5% | SK-MEL-5 melanoma; 10 µM unless noted 41.8% | UACC-62 melanoma; 10 µM unless noted 31.8% | LOX IMVI melanoma; 10 µM unless noted 38.8% | SK-MEL-28 melanoma; 10 µM unless noted 54.5%
